The values that follow come from PubChem BioAssay AID1981 (Southern Research Specialized Biocontainment Screening …, 2009).

Structures are written as SMILES. In all, about 2,200 compounds went through this assay and about 480 (22%) were called active. No rule for the calls is given here. A selection follows. Results with a measured potency or affinity are listed apart.

The nature of the assay: S. Typhimurium GFP fluorescence dose response in modified counterscreen for PhoP regulon inhibitor project (AID 1981).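 Also: 0% = induced DMSO wells and 100% = uninduced wells.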 Conditions: 4 h; series mostly up to 150 µM; inhibition: at the top concentration. Background: Counterscreens check selectivity or assay interference.
As a reminder, the inhibition is the change of the read-out against control, counted positive when it falls. `O=C(Cn1cc[n+](CC(=O)c2ccccc2)c1)c1ccccc1`: the “inhibition” value was 2.89% (inactive).
Then `C/C(=N/Nc1nc(-c2ccccc2)cc(-c2ccc(F)cc2)n1)c1cccc(N)c1`, with -15.2% (inactive); and `c1ccc(-c2nnc(SCCC3OCCCO3)o2)cc1`, with 0.89% (inactive); and `CC1(C)CC2CC(C)(CN2C(=O)COC(=O)c2n[nH]c(=O)c3ccccc23)C1` (configuration not stated), with -11.8% (inactive).
Take `c1ccc(COc2ccccc2CNCc2cccnc2)cc1`: the “inhibition” value is -13.4% (inactive).
Next, `Fc1ccccc1COc1ccc(Br)cc1CNCc1ccncc1`: 6.22% (inactive); `O=[N+]([O-])c1ccccc1CNc1ccc(F)c(Cl)c1`: -9.25% (inactive); `O=c1cc(CSc2nc(NCc3ccccc3)c3ccccc3n2)nc2ccc(Cl)cn12`: -1.33% (inactive).
For `N#CCCN(C(=O)CN1C(=O)NC2(CCCC2)C1=O)c1ccccc1F`, the “inhibition” value is -3.3% (inactive).
Then `O=C(CCNS(=O)(=O)c1cccc2nsnc12)Nc1ccc2c(c1)OCCO2`, with -1.71% (inactive); and `Cc1nc2c(=O)n(C)c(=O)n(C)c2nc1Cl`, with 27.1% (inactive).
Next, `Cc1cc(C)nc(/N=C(\N)Nc2ccc(SC(F)F)cc2)n1`: -2.31% (inactive); `CC(=O)c1c(C)[nH]c(C(=O)CSc2nnc(-c3ccco3)n2Cc2ccccc2)c1C`: -0.99% (inactive).
Next, `O=C(O)c1cc(NCc2ccc3c(c2)OCO3)ccc1N1CCOCC1`: -0.23% (inactive); `O=C(Cn1nc(Cc2cccnc2)c2ccccc2c1=O)NCc1ccc2c(c1)OCO2`: -5.89% (inactive); `Cc1ccc(S(=O)(=O)c2cn(Cc3ccc(F)cc3)c3cc4c(cc3c2=O)OCO4)cc1`: 1.56% (inactive).
For the compound `CCn1cc(C(=O)O)c(=O)c2cc(Br)ccc21`, the “inhibition” value is 23.3% (inactive).
Next, `Cc1cccc(C(=O)O/N=C2\CCSc3ccc(C)cc32)c1`: -14.1% (inactive); `Cc1cccc(OCC(=O)N(Cc2cccs2)C2CCS(=O)(=O)C2)c1C` (configuration not stated): -15.6% (inactive); `O=c1c2c([nH]c3ccccc13)CCCCC2`: 19.2% (inactive).
Next, `CCCOc1ccc(/C=N/O)cc1`: -3.17% (inactive).
Next, `C/C(=N/Nc1nc(-c2ccc(Cl)cc2)cs1)c1cccs1`: -14.2% (inactive).
`Clc1ccc(-c2c[n+](Cc3ccc(Cl)cc3Cl)c3n2CCCCC3)cc1`: the “inhibition” value is -3.21% (inactive).
Next, `O=C(C[n+]1cc(-c2ccccc2)n2c1CCCCC2)c1ccc(Cl)cc1`: -1.46% (inactive); `Clc1ccc(C[n+]2cc(-c3ccc(Cl)cc3)n3c2CCC3)cc1`: 7.72% (inactive); `CCN(CC)CC(=O)Nc1nc(-c2ccc(Cl)cc2)cs1`: -7.54% (inactive).
Then `CCOC(=O)Cc1ccc(NS(=O)(=O)c2ccc(SC)cc2)cc1`, with -8.64% (inactive); and `CCOC(=O)N1CCN(C(=O)c2ccc(NC(=O)c3ccc(C)cc3)cc2)CC1`, with 12.8% (inactive).
Then `O=C(O)C1CCC(N2C(=O)C3CCCCC3C2=O)CC1` (configuration not stated), with -1.85% (inactive); and `COC(=O)c1sccc1NC(=O)c1cccnc1`, with 0.03% (inactive); and `Cc1ccc(Nc2nnc(C3C(=O)N(C)C4(C)CC3c3cc(Br)ccc3O4)s2)cc1` (configuration not stated), with -4.36% (inactive).
Regarding `Cc1ccc(S(=O)(=O)c2c(C(=O)c3ccccc3)cnc3cc4c(cc23)OCCO4)cc1`, the “inhibition” value is 16.2% (inactive).
Next, `CC1(C)CC(=O)C2=C(C1)N(Cc1ccccc1)C(=O)C2(O)C(F)(F)F` (configuration not stated): 2% (inactive).
Then `CCN1C(=O)/C(=C/N2CC(C)CC(C)C2)SC1=S` (configuration not stated), with -15.7% (inactive).
Consider `O=C(CSc1n[nH]c(=O)[nH]c1=O)N/N=C/c1ccccc1`, for which the “inhibition” value was -7.06% (inactive).
Then `Cc1cc([N+](=O)[O-])ccc1NC(=O)Cc1ccc(F)cc1`, with -22.2% (inactive).
Then `Cc1ccccc1-n1c(C)cc(/C=N/Nc2ccc([N+](=O)[O-])cn2)c1C`, with 0.91% (inactive); and `Cc1ccsc1/C=N/NC(=O)Cn1cnc2ccccc21`, with -7.04% (inactive).
Next, `O=C(CSc1nc2ccccc2s1)Nc1ccc(N2CCOCC2)c(Cl)c1`: -4.65% (inactive); `CN(CCO)c1cc(Sc2nc3ccccc3s2)c2nonc2c1[N+](=O)[O-]`: 0.73% (inactive); `Cc1ccc([N+](=O)[O-])cc1NC(=S)NC(=O)C(C)(C)C`: -14.7% (inactive).
On to `COc1ccc(NC(=O)c2sccc2SCC#N)cc1`, for which the “inhibition” value was -8.07% (inactive).
Next, `CC(=S)c1c(C)cc2cc(C)ccn12`: -0.73% (inactive); `CN(C)c1ccnc(Oc2ccc(F)cc2)c1C#N`: -6.5% (inactive); `CCn1c(SCc2ccc(F)cc2)nnc1C1CCN(S(=O)(=O)c2ccc(OC)cc2)CC1`: -8.67% (inactive).
Next, `Cc1ccc(C(C)C)c(OCC(=O)Nn2c(=O)[nH]c3ccccc3c2=O)c1`: 10% (inactive); `COc1ccc(S(=O)(=O)N2Cc3ccccc3CC2C(=O)N2CCOCC2)cc1OC` (configuration not stated): -0.72% (inactive); `CCNC(=O)NC1(C(=O)Nc2ccc3c(c2)OCCO3)CCCCC1`: -6.31% (inactive).
Next, `CCN(CC)c1ccc(S(=O)(=O)Nc2cc(Cl)ccc2Cl)cc1NC(=S)NC(=O)C1CCCC1`: -28.7% (inactive).
With `CCN1CCN(Cc2ccc(C)cc2C)CC1`, the “inhibition” value is -22.1% (inactive).
Then `Cc1ccc(C2NNC(=O)C2NC(=O)c2ccccc2)cc1` (configuration not stated), with -8.3% (inactive); and `Cc1nc(N)sc1Cc1ccc2c(c1)OCO2`, with -1.43% (inactive); and `C=CCNc1sc(C(=O)c2ccc(C)cc2)c(N)c1C#N`, with 7.13% (inactive).
Then `COC(=O)C(CCSC)NC(=O)c1cccc([N+](=O)[O-])c1` (configuration not stated), with 1.67% (inactive); and `NC(=O)c1cnn(Cc2ccc(Cl)cc2)c1N`, with -11.2% (inactive); and `Cc1nc2c(Cl)cccc2c2c1CC(CBr)O2` (configuration not stated), with 8.79% (inactive).
Next, `CC(=O)NC12CC3CC(C1)CC(C(=O)OCC(=O)c1ccc4c(c1)OCCO4)(C3)C2`: -5.94% (inactive).
